Measured values taken from PubChem BioAssay AID493087 (The Scripps Research Institute Molecular Screening Center, 2011).
About 240 (0.071%) of roughly 340,000 compounds were called active.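 Rule for the calls: active = activation above the mean of all tested compounds plus 3 SD, set per screening campaign (cut at about 17% in these data); inactive = the rest.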 The full list was thinned out, with actives kept by preference.

target: Insulin-degrading enzyme (Homo sapiens) (UniProt P14735); experiment: enhanced cellular IDE Abeta cleavage – fluorescence polarization, HEK cells, FAbeta-B substrate, primary screen (AID 493087); conditions: at 5.96 µM, hits give high values, 0% vehicle, 100% cell-free pure enzyme wells
Sequence (P14735 whole entry, looked up): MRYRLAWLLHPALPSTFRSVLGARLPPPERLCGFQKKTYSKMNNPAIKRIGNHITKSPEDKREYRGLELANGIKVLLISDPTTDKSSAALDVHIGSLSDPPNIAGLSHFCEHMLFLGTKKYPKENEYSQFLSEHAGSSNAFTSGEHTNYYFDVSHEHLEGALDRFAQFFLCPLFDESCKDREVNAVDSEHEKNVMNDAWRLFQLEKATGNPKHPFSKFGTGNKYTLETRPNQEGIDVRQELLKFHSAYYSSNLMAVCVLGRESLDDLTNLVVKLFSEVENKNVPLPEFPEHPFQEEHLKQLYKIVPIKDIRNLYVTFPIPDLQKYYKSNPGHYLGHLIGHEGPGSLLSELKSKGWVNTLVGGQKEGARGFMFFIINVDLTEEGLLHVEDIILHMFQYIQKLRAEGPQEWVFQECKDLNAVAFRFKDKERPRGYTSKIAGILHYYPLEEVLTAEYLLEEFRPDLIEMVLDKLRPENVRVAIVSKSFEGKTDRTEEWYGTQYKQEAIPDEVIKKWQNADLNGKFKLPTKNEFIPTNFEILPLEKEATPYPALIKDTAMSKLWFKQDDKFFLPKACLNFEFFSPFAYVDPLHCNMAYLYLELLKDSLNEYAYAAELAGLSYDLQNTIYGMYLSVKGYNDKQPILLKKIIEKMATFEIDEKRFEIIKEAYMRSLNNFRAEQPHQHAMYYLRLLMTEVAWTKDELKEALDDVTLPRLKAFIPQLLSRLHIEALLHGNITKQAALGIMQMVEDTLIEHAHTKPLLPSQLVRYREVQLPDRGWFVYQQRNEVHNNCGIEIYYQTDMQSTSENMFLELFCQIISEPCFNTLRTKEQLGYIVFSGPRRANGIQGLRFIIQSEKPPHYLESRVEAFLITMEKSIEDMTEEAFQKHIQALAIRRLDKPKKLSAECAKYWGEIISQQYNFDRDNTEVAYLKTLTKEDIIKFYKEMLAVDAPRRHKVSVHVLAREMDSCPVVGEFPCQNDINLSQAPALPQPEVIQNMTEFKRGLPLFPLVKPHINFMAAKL

activation, inactive:
CCOC(=O)c1cccc(NC(=O)CN2C(=O)C3CC=CCC3C2=O)c1 (configuration not stated) 1.23%, COc1cccc2sc(N(CCCN(C)C)C(=O)CCS(=O)(=O)c3ccccc3)nc12 5.71%, CCOc1cc(/C=C2\SC(N3CCCC(C)C3)=NC2=O)ccc1O (configuration not stated) -15.9%, COc1ccccc1CC(NC(C)=O)C(=O)NC1CCN(C(=O)Nc2ccccc2Cl)CC1 (configuration not stated) 3.56%, COc1ccc(-c2oc3ncn(Cc4ccco4)c(=N)c3c2-c2ccc(OC)cc2)cc1 5.41%, OC(COc1ccccc1)CN1CCN(c2cccc(Cl)c2)CC1 (configuration not stated) 5.12%, Cc1ccc(COc2ccc(C(=O)NN)cc2)cc1 -2.7%, O=S(=O)(/C=C/c1ccccc1)NCCc1ccccn1 2.29%, O=C(O)CCc1cccnc1 0.08%, COc1ccc(-n2ncc3c2CC(C)(C)CC3NC(=O)CCc2c(C)nn(C)c2C)cc1 (configuration not stated) 5.01%, Cc1cc(C)cc(NC(=O)NC2CCCCCCC2)c1 0.99%, O=S(=O)(Nc1ccc2ccccc2c1)N1CCCCC1 1.85%, C#CCOCCOCCOCCNc1nc(N2CCN(C(=O)[C@H](CCCCN)n3cc(CCC(=O)O)nn3)CC2)nc(N2CCN(C(=O)[C@H](CCCCN)n3cc(CC(C)O)nn3)CC2)n1 (some centres not stated) -4.23%, COc1ccc2c(c1)c(=Cc1ccc(N(C)C)cc1)c1cc(-c3ccccc3)[n+](C)n12 -19.1%, N#Cc1ccccc1NC(=O)COc1c(Br)cc(Br)c2cccnc12 -2.72%, CCOCCCNC(=O)c1c[nH]c2cc(C)ccc2c1=O 4.46%, Cn1c(N)c(C(=O)COC(=O)/C=C/c2cccc(C(F)(F)F)c2)c(=O)n(C)c1=O 4.24%, CCOC(=O)CSc1nnc(CNC(=O)c2cccs2)n1-c1cc(OC)ccc1OC 0.94%, Cc1ccc(CNC(=O)C2CCN(S(=O)(=O)c3ccc4nc5c(c(C(=O)O)c4c3)CC(C)CC5)CC2)cc1 (configuration not stated) -1.27%, CCN1CCN(C(=O)C2(NC(=O)Nc3cccc(F)c3)CCCCC2)CC1 4.93%, Cc1cc(=O)oc(C)c1C(=O)NCCN(C)Cc1ccccc1 -4.58%, O=C(CSc1ncnc2sccc12)NC1CCS(=O)(=O)C1 (configuration not stated) 6.28%, CC(C)(C)c1nnc2sc(SCC(O)=C(C#N)c3nc4ccccc4[nH]3)nn2c1=O -2.57%, Cc1ccc(S(=O)(=O)N2C[C@@H]3CCCC[C@@H]3[C@@H](C)[C@H]2c2cn(Cc3ccccc3)c3ccc(F)cc23)cc1 0.65%, O=C1c2ccccc2C(=O)N1CCC(c1ccccc1)c1ccco1 (configuration not stated) 7.64%, Cc1ccccc1CSCCNC(=O)c1ccc(N(C)S(=O)(=O)c2ccccc2)cc1 1.48%, C=CCNC(=S)/N=c1/ccccn1Cc1ccccc1 4.17%, CN(C)S(=O)(=O)c1ccc(N2CCCC2=O)c([N+](=O)[O-])c1 5.59%, Cc1ccc(C(c2nnnn2CS(=O)(=O)c2ccc(C)cc2)N2CCC(C)CC2)cc1 (configuration not stated) 6.3%, CC(C)C(NC(=O)c1c(F)cccc1F)C(=O)NNC(=O)c1ccccc1 (configuration not stated) 5.51%, COc1ccc(C2C(C#N)=C(N)Oc3n[nH]c(C)c32)cc1CN1CCN(c2ccc(F)cc2)CC1 (configuration not stated) -3.14%, NS(=O)(=O)c1ccc(NC2=CC(c3ccc(F)cc3)N(c3ccc(S(N)(=O)=O)cc3)C2=O)cc1 (configuration not stated) 1.07%, CCOC(=O)C1(C(F)(F)F)N=C(N(C)C)OC(N(C)C)=N1 8.14%, CC1CCN(C(=O)CCNC(=O)c2ccccc2)CC1 4.37%, CN(Cc1cccs1)C(=O)CN1C(=O)c2ccccc2S1(=O)=O 0.93%, COC(=O)c1c(C)cc(O)c(C)c1O -0.29%, C#CCOCCOCCOCCNc1nc(N2CCN(C(=O)Cn3cc(CCO)nn3)CC2)nc(N2CCN(C(=O)[C@H](CCCCN)n3cc(CCCC)nn3)CC2)n1 2.74%, CCn1c(=O)cc(SCC(=O)NCc2ccc3c(c2)OCO3)c2ccccc21 2.55%, COc1ccc(S(=O)(=O)N2CCN(c3cnccn3)CC2)cc1 0.13%, Brc1ccccc1C1Nc2cccc3cccc(c23)N1 8.61%, O=S(=O)(c1ccc2ccccc2c1)N1CCN(S(=O)(=O)N2CCOCC2)CC1 -4.09%, CCC(=O)Nc1cccc(C2=NOC3(C2)C[C@@H](C(N)=O)N(C(=O)c2cc([N+](=O)[O-])cc([N+](=O)[O-])c2C)C3)c1 (some centres not stated) 5.78%, Cc1ccc(S(=O)(=O)N(C)CC(=O)NCC(c2ccc(F)cc2)N2CCOCC2)cc1 (configuration not stated) 1.51%, CCN1CCN(C2CCCCC2NS(=O)(=O)c2ccc(Cl)cc2)CC1 (configuration not stated) 5.06%, CCOc1ccc(S(=O)(=O)N2CCCCCC2)c2ccccc12 7.79%, Fc1cccc(CSc2nnc3ccc(-c4ccncc4)nn23)c1 11%, CC(=O)N1c2ccc(S(=O)(=O)N3CCCC(C(=O)Nc4cccc(F)c4)C3)cc2CC1C (configuration not stated) 5.74%, CSc1ccccc1OCc1cc(C(=O)N2C[C@H]3CC[C@H]2C3)no1 0.59%, Cn1c(=O)c2cc(S(=O)(=O)NCCC(=O)Nc3ccc(F)cc3F)ccc2n(C)c1=O 5.29%, CCOC(=O)C1(CC2CCCCO2)CCN(Cc2nc(-c3cccs3)oc2C)CC1 (configuration not stated) -1.12%, COc1ccccc1/C=C/C1=NC(=C\N(C)C)/C(=O)O1 -5.01%, COc1ccc(CCNC(=O)CCNS(=O)(=O)c2cc(Br)cnc2N)cc1OC 3.78%, C#CCOCCOCCOCCNc1nc(N2CCN(C(=O)[C@H](CCCN=C(N)N)n3cc(C(N)[C@@H](C)CC)nn3)CC2)nc(N2CCN(C(=O)[C@H](CO)n3cc([C@@H](N)C(C)C)nn3)CC2)n1 (some centres not stated) -0.94%, CCC(C)(C)NC(=O)CN(C(=O)C(=O)Nc1ccc2c(c1)OCCO2)C(C)(C)CC 4.63%, CC(=O)N1CCCc2cc(S(=O)(=O)N3CCCC(C(=O)N4CCN(c5cccc(Cl)c5)CC4)C3)ccc21 (configuration not stated) 1.25%, COC(=O)c1ccc(CNC(=O)Cn2cc(C)c(=O)[nH]c2=O)cc1 4.54%, CC1=C/C(=N\OS(=O)(=O)c2ccccc2)C=CC1=O -10.8%, CNC(=O)NC(=O)C(OC(=O)c1cccc(S(=O)(=O)N2CCCCC2)c1)c1ccccc1 (configuration not stated) -3.23%, COc1ccc(S(=O)(=O)c2c[nH]c(=S)[nH]c2=O)cc1Cl -1.33%, COc1cccc(NC(=O)CC(c2ccc(OC(C)C)cc2)c2ccccc2OC)c1 (configuration not stated) 5.55%, CCOC(=O)C1CCN(S(=O)(=O)c2ccc3c(c2)N(C)C(=O)CC(=O)N3C)CC1 4.32%, CCCCOc1ccc(NC(=O)CSCC(=O)OCC)cc1 0.69%, C=CCOC(=O)C1=C[C@H](c2ccc(Br)cc2)C[C@H](OCCCCO)O1 -1.17%, COCCN(C(=S)Nc1cccc(Cl)c1C)C(C)c1ccco1 (configuration not stated) 1.29%, Cn1c(=O)n(C)c2cc(S(=O)(=O)Nc3ccc(F)cc3)ccc21 4.63%, CCOc1ccc(CCNC(=O)COC(=O)C2CCN(S(=O)(=O)c3ccccc3)CC2)cc1OCC 2.21%, C#CCOCCOCCOCCNc1nc(N2CCN(C(=O)[C@H](CCC(=O)O)n3cc(CN)nn3)CC2)nc(N2CCN(C(=O)[C@H](CCC(=O)O)n3cc(CN)nn3)CC2)n1 1.77%, COc1cc2c3c(c1)/C(=C1/SC(=S)NC1=O)C(=O)N3C(C)(C)C=C2C 3.91%, O=C1OCC2=C1C(c1ccccc1)CC(=O)N2c1cccc(F)c1 (configuration not stated) 2.91%, CCOC(=O)/C=C/c1ccc(C(F)(F)F)cc1S(=O)(=O)NC(C)(C)C -1.81%, CCOCc1c(C(=O)N2CCN(Cc3ccc(Br)s3)CC2)oc2ccccc12 7.28%, NS(=O)(=O)c1ccc(NC(=O)COC(=O)c2c3c(nc4ccccc24)/C(=C\c2ccc4c(c2)OCO4)CCC3)cc1 1.16%, Oc1ccc(-c2nc3ccccc3nc2-c2ccc(O)cc2O)c(O)c1 3.04%, Cc1cccc(N2CCN(C(=O)c3cc4c(=O)[nH]c5ccccc5c4n3C)CC2)c1C 0.68%, Cc1ccccc1OC(=O)Cn1c(C(F)(F)F)nc2ccccc21 3.41%, CC(C#N)(NC(=O)CN1CCN(S(=O)(=O)c2cc(C(F)(F)F)ccc2Cl)CC1)C1CC1 (configuration not stated) 5.5%, O=C(C1Cc2ccccc2CN1C(=O)c1ccco1)N1CCN(c2ccccc2)CC1 (configuration not stated) 4.46%, Cc1ccc(-c2nn(C(C)(C)C)c3ncnc(N)c23)cc1 2.32%, COC(=O)C1=CN(Cc2ccc(OC)cc2)C=C(C(=O)OC)C1c1ccc(O)c(OC)c1 5.83%, S=C1Nc2cc(Cl)ccc2Sc2ccccc21 0.11%, Cc1ccc(CNC(=O)CCCNC(=O)c2ccc(Cl)cc2)n1C 5.76%, CCOC(=O)N1CCN(Cc2nc3ccc([N+](=O)[O-])cc3c(=O)n2-c2cccc(OC)c2)CC1 1.47%, O=C(O)CCn1cc(/C=C/C(=O)c2ccc(Cl)cc2)c(-c2cccc(Br)c2)n1 7.16%, Cc1noc(C)c1NC(=O)Nc1cccc2c1O[C@H](CN(C)S(=O)(=O)c1c(C)noc1C)[C@@H](C)CN([C@H](C)CO)C2=O -2.65%

activation, active:
Cc1c(CN2CCC(CO)(CCOc3ccccc3)CC2)[nH]c2ccc(Cl)cc12 24.6%, CCOC(=O)/C=C/CN(C(=O)OC(C)(C)C)S(=O)(=O)N1CC=CC1 34.8%, NC(=O)c1ccc(NC(=O)COC(=O)c2c3c(nc4ccccc24)/C(=C\c2ccc4c(c2)OCO4)CCC3)cc1 39.3%
